# Measured values taken from the supplement of paper PMC6555819.
# System: VDR homodimer (NR concentration 270 nM)
# Assay: PBM binding z-score (relative to random genomic background probes); higher = stronger binding; sequences stand for … in GC…GCGATTGACAGCGTAGAATGAAGG
# In short: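 Custom Agilent 4×180K protein-binding microarrays carried double-stranded probes, each with a 34-nt variable region. These regions held direct-repeat seeds, single-nucleotide variants, half-site ablations and random human genomic background sequences. Ligand-free nuclear receptor dimers were incubated on the arrays for 1 h, antibodies against each partner (one per run) detected binding, and scanned fluorescence was regression-normalized. Binding z-scores take the random background probes as reference.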
row,Sequence,PBM binding z-score
1,TCGAGTAGGTTACCAATCGGGCATTCAGCTTTCT,-1.01
2,ATCACTAGGTAAAGTTCAGTGAAAGATCGATAGA,2.29
3,CCTATTACTTGACCATAAGGGCAACCGAAGCTCG,1.23
4,CCTCGGAGGACAGGAGGTCAGAGCTGTCCGCTTT,0.982
5,TCTATTAATTGAAGGGCAACCGACGAGTCCGTTT,2.19
6,ATCGCTAGGTAAAGTTCAGTGAAAGATCGATAGA,1.49
7,ACTAGCAGGCCAGGGGTCACTCAAGATTAGTCCG,2.8
8,AGAATGAGGTTAGTAAGATCAGGGAATTGCGGTC,0.435
9,CTTGAAAGGTCGGTTGAGGTGAGTATACGGATAA,0.867
10,TGAATGAGGTAATAAGATCAGGGAACGTTGCAAA,-0.404
11,TCGAGTAGGTTAGCAATGGGGCATTCAGCTTTCT,-0.45
12,CAAACTAGGTCAAAGGTCACAGTCGAGCCAACCA,2.73
13,CTCCCAAGGTGAACAAGGTCGTTGATTACTATTC,2.22
14,GGAACTAGGGCAAGTTGATAGCAGAGTTTGATGG,0.251
15,AGACAAAGTTCATCTAGGTAACGTAAGATATGCT,5.21
16,TGAATGAGGTTACAAGATCAGGGAACGTTGCAAA,0.106
17,GCTATTAGTTGAAAGGGCGACCGAATGATTCTCG,0.16
18,TCTTGTAGATCAATAGAGGTTATGAAAGTGCGCT,0.0483
